Bioassay records: PubChem BioAssay, several laboratories
Most compounds without a hit are left out; they make up all but 12% or so of the library.
Lmaj promast – reduces viability of Leishmania major promastigotes; actives 9% (n = 200,000); resazurin fluorescence viability; inhibition, % at 10 µM; in the data active means inhibition above about 50%;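 further: promastigotes grown with compound for 44 hours at 28 °C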
CHOP inh – inhibitors of CHOP induction in ER stress response | CHO-K1 CHOP-promoter luciferase, tunicamycin-induced, 15-18 h | inhibition, % at 10 µM | actives 3.8% (n = 220,000);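 active means compounds that reduced the stress-induced luciferase reporter signal by more than about 70% of percent inhibition, limit read from the data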;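 further: 0% = tunicamycin plus vehicle and 100% = wells without tunicamycin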
Arbovirus anti – antivirals against arbovirus infection; arbovirus infection cell-based antiviral screen; AID 1251; actives 0.37% (n = 200,000); inhibition, % at 10 µM; in the data active means inhibition above about 30%
WT yeast gro inh – growth inhibition of WT yeast, mitochondrial fusion screen. mitochondrial fusion phenotypic screen, WT strain. inhibition, % at 10 µM. actives 2.1% (n = 190,000). AID 1362; in the data active means inhibition above about 58%; tested in S. cerevisiae
* = called active by the depositor; . = not tested or not shown; ! = not active in a repeat.

SMILES	Lmaj promast	CHOP inh	Arbovirus anti	WT yeast gro inh
COc1ccc(-n2nc([N+](=O)[O-])c(=NCCC3=CCCCC3)n2O)cc1	82*	21	-18	46
CCCc1cc(=O)[nH]c(Nc2cc(OC)ccc2OC)n1	4	74*	-2	-4
O=C(Nc1ccc(S(=O)(=O)NC2=NCCCCC2)cc1)c1ccc(=O)[nH]c1	1	8	-1	-19
COCCn1cnnc1SCC(=O)c1ccc(S(=O)(=O)N2CCCC2)cc1	-8	10	4	10
O=C(OCC(=O)C12CC3CC(CC(C3)C1)C2)c1cccnc1	11	-26	20	2
CCOc1ccc2nc(NCCNC(=S)NCCCN(C)C)c(C#N)cc2c1	56*	1	-28	2
Cc1cc(C)nc(SCCn2c(N(C)Cc3ccccc3)nc3c2c(=O)n(C)c(=O)n3C)n1	78*	1	-5	5
Cn1c(=O)c2c(SCc3ccccn3)nc(CC(C)(C)C)nc2n(C)c1=O	25	74*	-36	28
O=C(O)c1ccc2nc(-c3ccccc3)c(-c3ccccc3)nc2c1	29	-7	-4	-4
CN(C)CCOC(C1CCCCC1)C1CCCCC1	50*	-1	21	48
COC(=O)[C@@]1(Cc2ccc(OC)cc2)[C@@H]2C(=CC(=O)[C@H]2CC(=O)C(=O)N2CCCC2)CN1C(=O)c1ccccc1	100*	0	-37	-9
N#C/C(=C\c1ccco1)c1nc2ccccc2s1	-6	36	2	14
CCSc1nnc([C@H](Cc2ccccc2)NC(=O)OC(C)(C)C)o1	20	10	1	14
Cc1cccc2cc(CN(Cc3ccc(F)cc3)C(=O)N(C)C)c3nnnn3c12	21	90*	-8	12
O=S(=O)(Nc1cccc(-c2cn3cccnc3n2)c1)c1ccc(F)cc1	71*	37	-3	1
S=C(Nc1ccccc1Cl)NC1CCN(Cc2ccccc2)CC1	95*	30	6	33
COc1cc2nc(NCCCN3CCN(C)CC3)n3nc(-c4ccccc4)nc3c2cc1OC	101*	-31	-22	16
O=C(Nc1cccc(Cl)c1)N1CCCC1	100*	-21	4	0
COC(=O)c1cc(C(=O)Nc2ccc(S(=O)(=O)NC(C)(C)C)cc2)cc([N+](=O)[O-])c1	99*	56	1	4
CCOC(=O)Cc1csc(NC(=S)NC(=O)c2ccc(Cl)cc2)n1	-9	34	5	-2
CC1(C)Cc2c(sc3nc(C4CC4)n(N)c(=O)c23)CO1	.	2	.	.
O=C(Nc1ccc2c(c1)OCO2)c1ccc2c(c1)OCO2	-2	35	-15	7
COc1ccc(N2CCN(C(CNC(=O)C(=O)NCc3ccc4c(c3)OCO4)c3ccco3)CC2)cc1 (centres undefined)	17	28	-15	15
COc1ccc(CCn2cnc(=O)c(C#N)c2C)cc1OC	-4	19	5	-17
Cc1nn(CC(O)Cn2cnc3c2c(=O)n(C)c(=O)n3C)c(C)c1Br (centres undefined)	-1	17	-2	6
SMILES	Lmaj promast	CHOP inh	Arbovirus anti	WT yeast gro inh
O=C(Nc1cc(Cl)ccc1Oc1ccccc1)c1ccc(F)cc1	0	43	2	66*
C=CCN1C(=O)/C(=C2/Sc3ccc(OC)cc3N2C)SC1=Nc1ccccc1	-6	74*	-8	3
Cc1ccc(CCSc2ccc(C(C)C)cc2)cn1	-2	63	17	74*
COc1ccc(O)c(CN2CCN(CCc3ccccc3)C(CCO)C2)c1 (centres undefined)	77*	22	6	2
CCCCCCCn1c(C)nnc1-c1cnn(C)c1N	-10	5	3	-6
C/C(=N/NC(=O)Nc1ccccc1)c1ccc(C)cc1	51*	62	4	5
O=C1c2ccccc2C(=O)N1CCCCN(C(=O)c1cccc([N+](=O)[O-])c1)c1ccc(Cl)cc1	54*	-32	-4	-11
CCN1CCS/C1=C\C=C\C1=[N+](CC)CCS1	100*	27	-1	28
O=C1CC(C(F)(F)F)=NN1	.	-17	.	.
COc1ccc(C=O)cc1CSc1ccccn1	.	-7	.	.
CN(C)c1ccnc2c[cH-]cc12.[Fe].c1ccc(-[c-]2[c-](-c3ccccc3)[c-](-c3ccccc3)[c-](-c3ccccc3)[c-]2-c2ccccc2)cc1 (centres undefined)	.	88*!	.	.
CCOC(=O)C1=CN(c2cccc(F)c2)C=C(C(=O)OCC)C1c1cc(OC)c(O)c([N+](=O)[O-])c1	-9	43	-20	88*
N#CC(C#N)=C1NC2(CCCC2)Cc2ccccc21	85*	18	5	-7
COc1ccc(NC(=O)Cn2c(NCC(C)O)nc3ccccc32)cc1Cl (centres undefined)	-4	-1	-1	-7
COc1ccccc1CNC(=O)CSc1nc2ccccc2c(=O)n1CCCN1CCOCC1	1	7	1	2
CC1CCN(CCOCCOc2ccc(Cl)cc2Br)CC1	101*	63	2	14
CC(SCc1ccccc1)C(=O)Nc1ccc2c(c1)OCO2 (centres undefined)	3	-16	-5	6
CN(C(=O)CSc1nnc(-c2ccc(Cl)cc2)n1CC1CCCO1)C1CCS(=O)(=O)C1 (centres undefined)	-4	-5	2	-18
Clc1ccc(OCCSCc2nc3ccccc3[nH]2)cc1	3	14	-33	79*
Cc1ccc([N+](=O)[O-])cc1NC(=O)Nc1cccc(F)c1	.	57	.	.
CCOC(=O)CSc1nc(Nc2ccc3c(c2)OCO3)c2ccccc2n1	56*	26	-2	19
Cc1ccc2nc(Cl)c(C3CC(c4cccs4)=NN3S(C)(=O)=O)cc2c1 (centres undefined)	84*	-3	4	36
CCOC(=O)N1CCN(Cc2cn[nH]c2-c2cc3ccccc3o2)CC1	-5	20	-1	-14
O=C(CN(Cc1ccc(F)cc1)C(=O)c1ccco1)NCc1ccc(F)cc1	3	-9	-2	7
CC(C(O)c1ccc(O)cc1)N1CCC(Cc2ccccc2)CC1 (centres undefined)	96*	5	-3	42
SMILES	Lmaj promast	CHOP inh	Arbovirus anti	WT yeast gro inh
CC(C)(C)NC(=O)NC(=O)COC(=O)CNS(=O)(=O)c1ccc(Br)cc1Cl	-5	23	-2	14
CCn1c(/C=C2/C(=O)N(C)c3ccccc32)nc2ccccc2c1=O	31	-5	5	7
C=CCn1c(-c2ccccc2[N+](=O)[O-])n[nH]c1=S	9	9	2	0
COc1ccc(CNC(=O)c2coc(=O)c3ccccc23)c(OC)c1	-12	10	15	-13
S=C(Nc1ccc(Nc2ccccc2)cc1)NN1CCOCC1	.	4	.	.
Cc1nnsc1C(=O)N/N=C/c1ccc2ccccc2c1O	100*	75*	-11	3
Cc1ccc(NC(=O)NC(=O)CSc2nnc(-c3ccc(Cl)cc3Cl)n2N)c(C)c1	-4	36	20	-9
O=C(CN1C(=O)NC2(CCCCC2)C1=O)Nc1cccc(S(=O)(=O)N2CCOCC2)c1	.	9	.	.
CC1CC(C)CN(c2cc3c(cc2[N+](=O)[O-])C(=O)N(c2ccccc2)C3=O)C1 (centres undefined)	85*	49	3	2
CCOC(=O)CSc1ncc(-c2ccc([N+](=O)[O-])cc2)[nH]1	-2	13	-5	-3
CCN(c1ccccc1)S(=O)(=O)c1ccc(C(=O)Nc2nnc(-c3ccco3)o2)cc1	99*	28	-16	13
